This is an account of results in PubChem BioAssay AID588398 (Broad Institute, 2011).

Each structure is given as a SMILES string. Among all 1,200 compounds or so, about 110 (9.2%) were called active. About 8% were inconclusive and are not listed. The list is a sample of the results. Entries with a potency or affinity are not part of this list. A number with no mark means an inactive call.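 Rule for the calls: active = pathway reporter half-maximal dose under half the control reporter's, or control reporter unaffected while pathway reporter is inhibited; inconclusive = either signal flat at 30 to 70% inhibition or poorly fitted; inactive = the rest.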

The test can be described thus: LMP1 TES1 pathway selectivity over dsRED control – imaging, HEK293T, dual-color eGFP/dsRED, cherry-picks, selectivity assay for LMP1 NF-kB inhibitor project, dose response (AID 588398).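 Note: 0% = median of neutral control wells and -100% = median of MG132 positive control wells.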 Particulars: 48 h; HEK293T Tet-On dsRED counter-screen channel, at 19.5 µM (top of the series); activity change, negative = inhibition: at the top concentration. In general terms: The purpose of a counterscreen is to sort out artefacts and off-target activity.
`CCN(C(=O)c1cc(OC)c(OC)c(OC)c1)C1CCCCC1`: the “activity change, negative = inhibition” value was 7.62%.
The result for `C[C@H](NC(=O)N1CCn2c1nc1ccccc12)C(=O)NCC1CCCO1` (some centres undefined) reads 8.93%.
For `CCOC(=O)c1c(CSc2nc(C)cc(C)c2C#N)n(C)c2cc(Br)c(OC(C)=O)cc12`, the “activity change, negative = inhibition” value is 3.15%.
The result for `CCCc1c(C(=O)N/N=C(\C)c2ccccn2)nnn1-c1nonc1N` reads 22.8%; that for `CC(=NNC(=S)N1CCCCC1)c1cccc(C)n1`, -27.2%.
Take `CC(=NNC(=S)N1CCCCCC1)c1cccc2cccnc12`: the “activity change, negative = inhibition” value is -12%.
To `COC(=O)c1ccc(COc2ccccc2/C=C/C(=O)c2ccc(OCC(=O)O)cc2)cc1` belongs -8.56%.
To `COC(=O)c1ccccc1NC(=O)CC(=O)Nc1ccccc1C(=O)OC` belongs 1.92%.
To `COc1cccc(C(=O)N2CCN(c3nc4cc(C)cc(C)c4cc3C#N)CC2)c1` belongs -18%; to `Cc1cc(=O)[nH]c(NN=Cc2cc(Br)ccc2O)n1`, -97.9%; to `COc1ccc(N2C(=O)C(=O)/C(=C(/O)c3ccc(C)cc3)C2c2cccnc2)cc1` (centres undefined), 22.8%.
As for `CCCC(=O)C1=C(O)C(C(=O)OC)C(C)(C)CC1=Nc1ccncc1` (centres undefined), the “activity change, negative = inhibition” value is 19.7%.
To `Cc1csc(N=Nc2ccc(N(C)C)cc2)[n+]1[O-]` belongs -34.3%; to `Cc1ccc2c(c1)N(CC(=O)N1CCCC1)C(=O)c1cccnc1O2`, 38.8%.
On to `COc1ccccc1N1CCN(C(=O)CCC(=O)N2CCN(c3ccc(F)cc3)CC2)CC1`, for which the “activity change, negative = inhibition” value was 3.73%.
The result for `O=C(CSc1nnc(NC(=O)c2ccc3c(c2)OCO3)s1)NCc1ccco1` reads 9.96%.
Turning to `C/C(=N/NC(=O)c1cc(C2CC2)[nH]n1)c1cccs1`, the “activity change, negative = inhibition” value is 20.3%.
To `Cn1c(/C=C/c2ccccc2)nc2ccccc21` belongs 1.47%; to `Cc1ccc2[nH]c(C(=O)N/N=C/c3ccccc3O)c(C)c2c1`, 4.04%; to `COc1cccc(/C=N/NC(=O)c2[nH]nc3c2CCc2ccccc2-3)c1O`, -95.5%.
To `Cn1c(=O)c2c(ncn2CC(=O)Nc2cc(S(=O)(=O)N3CCCCC3)ccc2O)n(C)c1=O` belongs -5.88%; to `COc1ccc(CCNC(=O)CSc2ccsc2[N+](=O)[O-])cc1OC`, -6.35%.
The result for `COC(=O)C(NS(=O)(=O)c1ccc(N2CCCC2=O)cc1)c1ccccc1` (centres undefined) reads -12.8%; that for `CC(C)(C)c1nc2c(s1)CCc1onc(-c3ccc(Br)cc3)c1-2`, 14.6%.
Turning to `CN(C)c1ccc(C=Cc2ccnc3c(O)cccc23)cc1`, the “activity change, negative = inhibition” value is 11.2%.
The result for `COc1ccc(S(=O)(=O)N2CCN(CC(=O)Nc3ccc(C)c(F)c3)CC2)cc1` reads -19.7%; that for `CC(=NNC(=S)Nc1ccccc1Cl)c1ccccn1`, -97.9%.
To `CC(=NNC(=S)Nc1ccccc1)c1ccccn1` belongs -98.8%.
To `C/C(=N/NC(=O)c1ccc(C(C)(C)C)cc1)c1ccccn1` belongs -87.1%.
For the molecule `Cc1cnc(NC(=O)c2ccccn2)s1`, the “activity change, negative = inhibition” value is 9%.
For the molecule `CCOc1cc(C(=O)OC(C)C(=O)Nc2ncc(Cl)cc2Cl)ccc1OCC(=O)N1CCOCC1` (centres undefined), the “activity change, negative = inhibition” value is 12.4%.
The result for `CCCCCC(=O)N1C[C@@H](O)[C@H](n2cc(C3CC3)nn2)C[C@@H]1c1ccc(C)cc1` reads 7.65%; that for `O=C(Nc1cnc2ccccn2c1=O)c1ccc(Cl)cc1Cl`, -8.94%.
To `O=C(O)/C=C/c1ccc2ccccc2n1` belongs -37.2%; to `Cc1cc(C)nc(N/C(=N\S(=O)(=O)Cc2ccccc2)Nc2ccccc2Br)n1`, -58.7%.
The result for `O=C1OCC2=C1C(c1ccc3c(c1)OCO3)c1cc3c(cc1O2)OCO3` (centres undefined) reads 109%; that for `Cc1cccc(C)c1Nc1nc2ccccc2o1`, 18.3%.
As to `Cc1nc(Nc2nc3ccccc3o2)nc2c1CCC2`, the “activity change, negative = inhibition” value is -4.15%.
To `O=[N+]([O-])c1ccc2ncnc(N3CCN(Cc4ccc5c(c4)OCO5)CC3)c2c1` belongs -93.3%.
To `CC(=C/c1ccccc1)/C=N/n1c(-c2ccncc2)n[nH]c1=S` belongs -87.9%; to `CCOC(=O)c1ccc(NC(=O)CSc2nc(N3CCOCC3)nc(N3CCOCC3)n2)cc1`, -0.658%; to `Cc1ccc(S(=O)(=O)N2c3ccccc3-c3c(ssc3=S)C2(C)C)cc1`, 0.776%.
With `Cc1cccc(-n2ncc3c(N4CCOCC4)ncnc32)c1`, the “activity change, negative = inhibition” value is 8.93%.
The result for `O=C(Cc1cccc2ccccc12)Nc1ccc(-c2cc3ccccc3oc2=O)cc1` reads 5.22%.
